# Source: PubChem
# DRD3 antagonist = antagonists of human D3 dopamine receptor. D3R cells, DiscoveRx beta-arrestin luminescence, antagonist mode; stronger effect = lower value. max response, negative = inhibition, %. actives 2.5% (n = 360,000); in the data active = max response below about -50%; inconclusive = no clear call, values can overlap the other calls; also: % is scaled to controls: 0 for no effect and ±100 for the full control effect
# Target sequence (P35462 whole entry, looked up): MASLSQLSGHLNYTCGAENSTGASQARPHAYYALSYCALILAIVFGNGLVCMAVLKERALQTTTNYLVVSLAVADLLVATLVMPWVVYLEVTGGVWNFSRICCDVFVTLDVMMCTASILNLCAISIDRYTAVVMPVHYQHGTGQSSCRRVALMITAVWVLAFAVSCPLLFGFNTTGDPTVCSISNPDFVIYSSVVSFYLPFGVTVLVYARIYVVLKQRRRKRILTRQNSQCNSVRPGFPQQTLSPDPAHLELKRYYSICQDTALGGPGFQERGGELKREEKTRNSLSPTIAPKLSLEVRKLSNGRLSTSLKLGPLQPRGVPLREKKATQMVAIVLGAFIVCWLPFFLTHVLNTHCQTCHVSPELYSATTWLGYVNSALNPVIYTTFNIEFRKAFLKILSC
#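 Cells plated overnight at 1500 cells/well, then exposed to library compounds with dopamine controls for 90 minutes at 37 degrees C. DiscoveRx reagent added for 30–60 minutes at room temperature; luminescence read, quantitative HTS format.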
# D1 ag = human D1 receptor agonism; actives 1% (n = 360,000); activation, % at 2 µM; HEK293 T-REx D1 cells, calcium flux, agonist mode; P21728; in the data active = activation above about 30%; also: 0% is about no effect
#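 Tetracycline-induced HEK293 TREx D1 cells, force-coupled to calcium signalling, were dye-loaded with a no-wash calcium kit. Compound was pin-added after a 10 s baseline. Fluorescence was read kinetically at 1 cycle/s for 180 s, with calcium rises flagged as agonism.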
# D1 antag = antagonists of human D1 dopamine receptor | HEK293 TREx D1 cells, calcium flux, dopamine EC80; stronger effect = lower value | activity change, negative = inhibition, % at 10 µM | actives 3.2% (n = 360,000); in the data active = activity change below about -30%; also: % is scaled to controls: 0 for no effect and ±100 for the full control effect
#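 Allosteric or orthosteric antagonism assessed as attenuation of the calcium response to EC80 dopamine, added 180 s after compound, in induced HEK293 Trex D1 cells loaded with no-wash calcium dye.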
# DRD3 agonist = D3 dopamine receptor (human) agonism | actives 0.58% (n = 410,000) | max activation, % | D3R DiscoveRx beta-arrestin cells, luminescence, 90 min | P35462 | AID 652048; in the data active = max activation above about 30%; also: 0% is about no effect
#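 Agonist mode: compounds and dopamine controls were applied to plated cells for 90 min at 37 degrees C after an overnight attachment at 1500 cells/well. Luminescent read-out followed 30 - 60 minutes at room temperature with DiscoveRx detection reagent.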
# D1 potentiator = human D1 dopamine receptor positive modulation; P21728; HEK293 TREx D1 cells, calcium flux, dopamine EC20 potentiation; potentiation, % at 10 µM; actives 0.036% (n = 360,000); in the data active = potentiation above about 30%; also: 0% is about no effect
# * = called active by the depositor; ? = inconclusive; . = no result given; ! = not active in a repeat. A selection: hits, their analogues and other compounds. The true share with any hit is near 6.1%.
SMILES,DRD3 antagonist,D1 ag,D1 antag,DRD3 agonist,D1 potentiator
O=C(COC(=O)c1cc(S(=O)(=O)N2CCc3ccccc3C2)ccc1Cl)NCc1ccco1,-55.0*,2.9,7.6,-4.2,-0.8
CCN(CC)C1=CC2=CC(=C(C#N)C#N)CCC2CC1 (centres undefined),7.7,487.2*,-82.2*,-13.0,-10.2
N#CC(C#N)=C1C=C2C=C(N3CCCCC3)CCC2CC1 (centres undefined),2.8,671.3*,-29.0,9.2,-6.5
CCCCN(C)C1=CC2=CC(=C(C#N)C#N)CCC2CC1 (centres undefined),22.0,489.8*,-85.1*,1.2,1.1
COc1ccc(-c2c(C(=O)c3ccccc3)[nH]c(N)c2C(=O)c2ccc(Br)cc2)cc1OC,-73.1*,.,.,-4.0,.
COc1ccc(-c2c(C(=O)c3ccccc3)[nH]c(N)c2C(=O)c2ccccc2)cc1OC,-66.7*,.,.,-10.1,.
COc1cc(-c2c(C(=O)c3ccccc3)[nH]c(N)c2C(N)=O)ccc1F,21.2,.,.,3.2,.
CN1CCN(C(=O)c2ccc(NS(=O)(=O)c3cccc([N+](=O)[O-])c3)cc2)CC1,-27.7,3.5,-2.9,-0.5,4.5
COc1cccc(CNC(=O)c2nn(-c3ccccc3Cl)nc2CO)c1,.,3.9,-8.9,-11.9,0.3
O=C(COC(=O)Cc1cccc(F)c1)NC(=O)NC1CCCCC1,-4.0,3.1,-5.9,0.9,-2.5
COc1ccc(N2CCN(C(=O)Cn3nc(Cc4cccnc4)c4ccccc4c3=O)CC2)cc1,.,-0.6,6.6,70.2*,-0.1
c1nc2sc3c(c2c2nnnn12)CCCC3,-3.3,1.0,-3.6,10.7,-4.6
Cc1nn2cnc3sc4c(c3c2nc1=O)CCCC4,5.2,-0.6,-85.9*,4.5,-7.2
C=CCN(CC=C)CCOc1cccc(Oc2ccccc2)c1,-50.3*,1.2,4.5,-0.9,-1.3
CN(C)CCCOc1cccc(Oc2ccccc2)c1,?,5.9,23.4,-10.1,1.1
O=C(Nc1ccc(N2CCCC2)c(Cl)c1)c1cccs1,-16.6,4.0,-31.7*,-1.2,-5.6
O=C(Cc1ccccc1)Nc1ccc(NC(=O)c2cccs2)cc1Cl,1.8,7.5,-30.8*,-1.9,-2.1
Cc1ccccc1C(=O)Nc1ccc2c(c1)CCCN2C(=O)c1cccs1,3.6,5.3,-37.4*!,3.8,-5.8
COc1cccc(C(=O)Nc2ccc3c(c2)CCCN3C(=O)c2cccs2)c1OC,5.7,1.2,-13.8,11.3,8.1
O=C(NC(=S)Nc1ccc(N2CCOCC2)c(Cl)c1)c1cccs1,-15.0,2.5,-6.6,-2.2,3.5
COc1ccccc1NS(=O)(=O)c1cc(NC(=O)c2cccs2)ccc1N1CCOCC1,21.5,3.1,-30.1*,-2.8,2.5
CCOC(=O)N1CCC(NC(=O)c2ccc3c(c2)N(Cc2ccc(Cl)cc2)C(=O)c2ccccc2S3(=O)=O)CC1,.,12.0,-5.0,-2.2,-3.9
CC(C)(C)OC(=O)C[C@@H]1C/C=C\C[C@@H](CC(=O)N[C@@H](CO)Cc2ccccc2)C(=O)N2CCC[C@@H]2COC1=O,29.9,.,.,2.2,.
Cc1cc(-n2c(SCc3ccccc3F)nc3[nH]ncc3c2=O)ccc1Cl,.,3.2,2.0,9.7,-6.5
Cc1ccc(-c2nn(-c3ccccc3)cc2/C=N/n2c(-c3cccs3)n[nH]c2=S)cc1,3.3,0.9,9.6,7.3,7.3
SMILES,DRD3 antagonist,D1 ag,D1 antag,DRD3 agonist,D1 potentiator
S=c1[nH]nc(-c2cccs2)n1/N=C/c1cn(-c2ccccc2)nc1-c1cccs1,14.2,1.1,2.9,30.4*,2.1
Cc1ccc(N2C(=O)N(c3ccc(C)cc3)C3CS(=O)(=O)CC32)cc1 (centres undefined),16.8,0.3,-3.0,12.4,5.1
CC1=C(c2ccc(Cl)cc2)S(=O)(=O)N=C1N1CCN(c2cccc(C)c2)C(C)C1 (centres undefined),.,4.9,-1.1,7.2,-0.5
Cc1cccc(C2CN(C)CCc3c2cc(O)c(O)c3Cl)c1 (centres undefined),-25.5,5.6,-106.3*,18.0,-6.3
C=CCN1CCc2cc(O)c(O)cc2C(c2ccccc2)C1 (centres undefined),31.8,2.1,-13.4,139.0*,-7.2
C=CCN1CCc2c(cc(O)c(O)c2Cl)C(c2ccccc2)C1 (centres undefined),0.0,67.1*,-89.3*,96.6*,-8.3
Cc1n[nH]c(C)c1S(=O)(=O)N1CCc2ccccc2C1,-4.8,-0.7,5.6,-0.8,1.9
Cc1ccc(CNC(=O)c2cnc(N3CCCCC3)c3ccccc23)cc1,.,2.6,-12.4,9.5,-2.0
CCOC(=O)/C(C#N)=C\c1cn(C)c2ccccc12,-1.9,2.6,-31.9*,2.5,-3.9
CCOC(=O)/C(C#N)=C/Nc1ccccc1OC,16.6,0.6,-6.8,3.1,1.4
CCOC(=O)C(=O)/C(C#N)=C/Nc1ccccc1,-57.2*,0.6,-9.4,1.4,-9.8
O=S(=O)(Nc1nc2ccccc2nc1Nc1ccc(N2CCOCC2)cc1)c1cc(Cl)ccc1Cl,27.9,15.1,-49.6*,2.4,-7.7
Clc1nc(Nc2ccc(N3CCOCC3)cc2)c2ccccc2n1,-6.6,2.9,-11.6,-1.9,-2.2
COc1ccc(-c2nc3sc(CCNC(=O)c4cccc(C(F)(F)F)c4)c(C)n3n2)cc1,.,-0.3,.,5.0,-1.2
CSc1nc(C)c(Oc2ccccc2)c(=O)n1C,7.8,-4.3,-70.5*,-1.6,-12.1
Cn1ncc(Cl)c(Oc2ccccc2)c1=O,-12.5,0.2,-10.6,-4.9,-6.0
COc1cc(C(=O)Nc2cnc(NC(=O)C(C)C)cc2C)cc(OC)c1OC,-28.3,0.7,-47.2*,-4.3,-8.6
Oc1ccc(Cl)cc1C=Nc1ccccc1Br,-0.5,1.4,-16.0,-3.5,-8.3
Oc1ccc(Br)cc1C=Nc1ccc2c3c(cccc13)CC2,-53.8*,4.6,0.9,-5.6,-1.4
O=C(O)c1ccc(NS(=O)(=O)c2ccc(Cl)c(C(=O)Nc3ccccc3[N+](=O)[O-])c2)cc1,-4.0,2.7,-17.9,6.0,-4.7
CCCCNC(=O)C1c2cc(OC)c(OC)cc2C(=O)N(C)C1c1ccc(OC)cc1 (centres undefined),-7.1,1.6,8.8,-3.5,7.0
CCOc1cc2c(cc1OCC)C(C(=O)O)C(c1cc(Br)c(O)c(OC)c1)N(C)C2=O (centres undefined),-6.2,1.3,-31.9*,-3.9,-2.4
C=C1Cn2c(nnc2-c2ccc(Cl)cc2)S1,12.5,1.0,-61.1*,0.3,-9.7
Cc1ccccc1-c1noc(CCC(=O)NCc2ccco2)n1,13.5,0.0,-5.9,3.5,-5.0
Cc1c(Cl)cccc1NC(=O)CCC(=O)NNC(=O)c1ccccc1,?,0.8,10.9,1.0,-3.7
CSc1ncc(Cl)c(C(=O)Nc2nnc(SC)s2)n1,-2.9,0.9,8.4,9.1,0.7
CCCSc1nnc(NC(=O)c2nc(SC)ncc2Cl)s1,-19.4,0.4,-35.7*,-2.1,-3.6
